Among the data in PubChem BioAssay (NCATS) are Potency and outcome values, retold here.

Inconclusive results are not listed. Activity calls are given as the source filed them. The call rests on the fitted dose curve; in most records, active means well fitted curve in the direction sought with a large enough effect; inconclusive means small, poorly fitted or top-dose-only effect, or another doubt; inactive means no such curve, though single readings can be large; an effect the other way counts as inactive or inconclusive.

Assay [1] is described as follows: qHTS of pediatric cancer cell lines to identify multiple opportunities for drug repurposing: Primary screen for OHS-50 cells (AID 1347103). Further: nearly all actives have a fitted effect of over 40% in size. Further: potency means the concentration at half of the fitted maximal effect. The procedure, abridged:
(§1)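 Cells (500-1,000/well) rested 5 h, then received compounds for 48 h; metabolically active cells were measured by CellTiter-Glo luminescence. Final concentrations spanned up to 46 µM (MIPE, 11-point) or 0.59 nM-46 µM (NPC, 8-point) in primary screens, 11-point in follow-ups.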

Assay [2] in a line: qHTS of pediatric cancer cell lines to identify multiple opportunities for drug repurposing: Primary screen for RD cells (AID 1347104). Further: nearly all actives have a fitted effect of over 55% in size. The method in brief: (§2)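 Luminescence from CellTiter-Glo served as readout of metabolically active cells after 48 h compound exposure. Titrations: MIPE 11-point, from 0.78 nM; NPC 8-point, from 0.59 nM (final). Concentration-response curves came straight from the primary screen.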
In general terms: In qHTS, concentration-response curves come from the screen itself.

A short description of assay [3]: qHTS of pediatric cancer cell lines to identify multiple opportunities for drug repurposing: Primary screen for MG 63 (6-TG R) cells (AID 1347105). Further: nearly all actives have a fitted effect of over 50% in size. The procedure, abridged: as §2
Assay [4] can be described thus: qHTS of pediatric cancer cell lines to identify multiple opportunities for drug repurposing: Primary screen for control Hh wild type fibroblast cells (AID 1347106).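 Further: series mostly up to about 46 µM; a drop in luminescence marks cytotoxicity and a rise apparent proliferation; nearly all actives have a fitted effect of over 55% in size.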 The procedure, abridged: (§3)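 Cells (500-1,000/well) in growth media were settled 5 h at 37 degrees C, then given compounds for 48 h. Viability was read as CellTiter-Glo luminescence. Primary runs used MIPE at 11 points (0.78 nM-46 µM) and NPC at 8 points (0.59 nM-46 µM); follow-ups used 11 points.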

Assay [5] in a line: qHTS of pediatric cancer cell lines to identify multiple opportunities for drug repurposing: Primary screen for Rh30 cells (AID 1347107). Further: series mostly up to about 46 µM; nearly all actives have a fitted effect of over 75% in size. The method in brief:
as §3

The nature of assay [6]: qHTS of pediatric cancer cell lines to identify multiple opportunities for drug repurposing: Primary screen for NB1643 cells (AID 1347099). Further: nearly all actives have a fitted effect of over 50% in size. Further: potency means the concentration at half of the fitted maximal effect. The method in brief:
as §2

A short description of assay [7]: qHTS of pediatric cancer cell lines to identify multiple opportunities for drug repurposing: Primary screen for BT-12 cells (AID 1347101). Further: nearly all actives have a fitted effect of over 25% in size. Further: potency means the concentration at half of the fitted maximal effect. The method in brief: as §1
The nature of assay [8]: qHTS of pediatric cancer cell lines to identify multiple opportunities for drug repurposing: Primary screen for Rh18 cells (AID 1347102). Further: nearly all actives have a fitted effect of over 65% in size. The procedure, abridged:
as §3

The nature of assay [9]: qHTS of pediatric cancer cell lines to identify multiple opportunities for drug repurposing: Primary screen for LAN-5 cells (AID 1347100). Further: potency means the concentration at half of the fitted maximal effect. The procedure, abridged: as §3

As to `CC(C)=CC1C(C(=O)OCN2C(=O)C3=C(CCCC3)C2=O)C1(C)C` (configuration not stated), the Potency result in [1], in [2] and in [3] was “inactive” throughout. For the same molecule, the call in assay [4] and in [5] was inactive.

For the molecule `NNc1ccccc1`, the Potency entry in [6], in [7], in assay [8], in [1], in assay [2] and in assay [3] was “inactive” throughout. The outcome in assay [4] and in assay [5] was inactive.

With `CC(C)(C)NCC(O)c1ccccc1Cl` (configuration not stated), the Potency result in [6], in assay [9], in [7], in assay [1], in assay [2] and in assay [3] was “inactive” in each case. Besides, the molecule was classed as inactive in assay [4] and in assay [5].

With `C=CCC1([C@H](C)CCC)C(=O)NC(=O)NC1=O`, the Potency entry in [6], in assay [9], in assay [8], in assay [1], in [2] and in assay [3] was “inactive” in each case. Also, the outcome in assay [4] and in assay [5] was inactive.

In the case of `CC(Cc1ccccc1)N(C)Cc1ccco1` (configuration not stated), the Potency result in assay [6], in assay [9], in [8], in [1], in [2] and in assay [3] was “inactive” in each case. The result in [4] and in assay [5] was inactive.

With `O=C1CN=C(c2ccccc2)c2cc([N+](=O)[O-])ccc2N1`, the Potency result in assay [6], in [9], in assay [1], in assay [2] and in assay [3] was “inactive” each time. The result in [4] and in [5] was inactive.

Turning to `CC(C)N(CCC(C(N)=O)(c1ccccc1)c1ccccn1)C(C)C` (configuration not stated), the Potency result in [6], in [9], in assay [8], in [1], in assay [2] and in [3] was “inactive” each time. For the same molecule, the molecule was called inactive in [4] and in assay [5].

With `C[C@]12CCC(=O)C=C1CC[C@@H]1[C@H]3CC[C@](C)(O)[C@@]3(C)CC[C@@H]12`, the Potency in assay [6] was 34.7 µM (active); in assay [7], 28.6 µM (active); in [1], 25.5 µM (active). For the same molecule, the molecule was called inactive in assay [4].

In the case of `O=C1c2ccccc2C(=O)C1C(=O)C(c1ccccc1)c1ccccc1`, the Potency entry in assay [6], in assay [7] and in assay [2] was “inactive” each time. The outcome in assay [4] and in assay [5] was inactive.

As to `CC(C)c1cccc(C(C)C)c1O`, the Potency result in [6], in [9], in assay [8], in assay [1], in [2] and in assay [3] was “inactive” throughout. The result in assay [4] and in [5] was inactive.

Take `COP(=S)(OC)Oc1ccc(SC)c(C)c1`: the Potency result in [6], in [9], in assay [7], in assay [1], in assay [2] and in assay [3] was “inactive” in each case. The molecule was classed as inactive in assay [4] and in assay [5].

On to `CCOP(=S)(OCC)Oc1ccc2c(C)c(Cl)c(=O)oc2c1`, for which the Potency result in assay [6], in assay [1], in [2] and in assay [3] was “inactive” throughout. Also, the molecule was called inactive in assay [4] and in [5].

In the case of `O=c1c(C2CC(c3ccc(-c4ccc(Br)cc4)cc3)Cc3ccccc32)c(O)sc2ccccc12` (configuration not stated), the Potency in assay [6] and in assay [9] was 10.6 µM (active) each time. In assay [8], the Potency entry was “inactive”. Also, the outcome in assay [4] was inactive.

Turning to `Clc1ccc(C(c2ccc(Cl)cc2)C(Cl)(Cl)Cl)cc1`, the Potency result in [9] and in [2] was “inactive” throughout. The result in assay [4] and in [5] was inactive.

In the case of `CCCCCCC(=O)CCCCCC/C=C/C[C@@H](O)[C@H](O)[C@@](N)(CO)C(=O)O`, the Potency entry in [6], in assay [9], in assay [8] and in [2] was “inactive” throughout. The call in assay [4] and in assay [5] was inactive.
